From PMC5700166
Where a chain is given by its changes, count along the chain named.

Legend:
Experiment in all cases: protein-binding microarray (PBM); PBM: ~300 nM protein, 6 mM HEPES pH 7.8, 80 mM KCl, 0.5 mM EDTA, 0.5 mM EGTA, 6% glycerol, 35 ng/ul poly-dIdC, 1% milk, 1 h, room temperature; Ap Aiptasia and Nv Nematostella (sea anemones) / Co Capsaspora / Aq Amphimedon (sponge) / Dm Drosophila / Hu human; RHD is the Rel homology domain; high values mean tight binding
Conditions in all cases: dsDNA, one strand shown
GST-Ap-NF-kB RHD = target: T1, GST-Ap-NF-kB RHD (Exaiptasia pallida (Aiptasia), UniProt A0A913YAJ5 2-422)
T1 sequence: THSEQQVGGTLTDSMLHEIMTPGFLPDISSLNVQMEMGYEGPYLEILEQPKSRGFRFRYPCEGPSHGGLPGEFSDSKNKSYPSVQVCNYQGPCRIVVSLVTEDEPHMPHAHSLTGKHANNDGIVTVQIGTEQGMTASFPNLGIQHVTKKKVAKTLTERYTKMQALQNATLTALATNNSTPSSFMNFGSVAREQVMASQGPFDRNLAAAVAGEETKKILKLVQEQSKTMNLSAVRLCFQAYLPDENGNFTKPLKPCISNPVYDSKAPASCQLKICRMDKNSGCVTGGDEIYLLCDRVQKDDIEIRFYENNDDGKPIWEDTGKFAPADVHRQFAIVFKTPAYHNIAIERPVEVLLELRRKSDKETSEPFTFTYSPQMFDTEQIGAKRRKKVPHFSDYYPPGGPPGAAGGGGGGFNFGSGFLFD

[1] = target: T2, GST-Nv-NF-kB (Cys allele) (Nematostella vectensis, UniProt E5G601 2-411)
T2 sequence: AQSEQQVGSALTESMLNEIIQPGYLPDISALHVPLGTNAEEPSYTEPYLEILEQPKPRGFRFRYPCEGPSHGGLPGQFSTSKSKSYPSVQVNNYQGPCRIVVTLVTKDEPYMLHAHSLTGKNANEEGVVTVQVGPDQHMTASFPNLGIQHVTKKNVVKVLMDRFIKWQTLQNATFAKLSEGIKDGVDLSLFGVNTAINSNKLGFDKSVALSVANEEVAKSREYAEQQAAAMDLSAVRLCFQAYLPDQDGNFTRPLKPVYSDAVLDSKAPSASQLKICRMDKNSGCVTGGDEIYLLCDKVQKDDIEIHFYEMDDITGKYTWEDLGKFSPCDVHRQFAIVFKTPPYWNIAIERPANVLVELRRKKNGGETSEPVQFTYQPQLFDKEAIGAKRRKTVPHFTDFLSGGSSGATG

[2] = target: T3, GST-Nv-NF-kB (Ser allele) (Nematostella vectensis, UniProt A7UNT2 2-411)
T3 sequence: T2 sequence with Q21R, C66S, S207N, E215Q, V217A, E225K, A268E, D399E

GST-Co-NF-kB = target: T4, GST-Co-NF-kB (Capsaspora owczarzaki, UniProt F1ARL5 200-546)
T4 sequence: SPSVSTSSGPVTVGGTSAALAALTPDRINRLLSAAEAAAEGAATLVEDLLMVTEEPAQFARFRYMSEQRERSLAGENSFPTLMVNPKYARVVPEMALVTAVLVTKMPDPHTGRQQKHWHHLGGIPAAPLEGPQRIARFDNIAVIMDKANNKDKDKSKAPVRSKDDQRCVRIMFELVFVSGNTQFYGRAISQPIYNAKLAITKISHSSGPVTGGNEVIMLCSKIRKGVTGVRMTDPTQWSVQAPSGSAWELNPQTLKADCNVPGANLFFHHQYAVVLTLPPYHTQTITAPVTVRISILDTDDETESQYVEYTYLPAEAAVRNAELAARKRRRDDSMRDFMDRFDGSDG

GST-Dm-Relish = target: T5, GST-Dm-Relish (Drosophila melanogaster, UniProt Q94527 99-473)
T5 sequence: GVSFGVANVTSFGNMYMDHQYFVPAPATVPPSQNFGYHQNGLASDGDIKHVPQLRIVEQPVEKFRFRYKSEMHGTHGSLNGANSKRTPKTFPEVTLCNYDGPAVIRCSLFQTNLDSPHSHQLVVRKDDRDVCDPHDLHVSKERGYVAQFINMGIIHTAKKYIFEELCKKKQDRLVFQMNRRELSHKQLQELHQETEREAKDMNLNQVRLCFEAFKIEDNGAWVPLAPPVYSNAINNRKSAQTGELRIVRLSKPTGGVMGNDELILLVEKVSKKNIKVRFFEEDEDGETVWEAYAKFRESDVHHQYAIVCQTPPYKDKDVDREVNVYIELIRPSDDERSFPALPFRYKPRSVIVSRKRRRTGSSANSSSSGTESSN

GST-Aq-NF-kB = target: T6, GST-Aq-NF-kB (Amphimedon queenslandica, UniProt A9Y5G7 2-389)
T6 sequence: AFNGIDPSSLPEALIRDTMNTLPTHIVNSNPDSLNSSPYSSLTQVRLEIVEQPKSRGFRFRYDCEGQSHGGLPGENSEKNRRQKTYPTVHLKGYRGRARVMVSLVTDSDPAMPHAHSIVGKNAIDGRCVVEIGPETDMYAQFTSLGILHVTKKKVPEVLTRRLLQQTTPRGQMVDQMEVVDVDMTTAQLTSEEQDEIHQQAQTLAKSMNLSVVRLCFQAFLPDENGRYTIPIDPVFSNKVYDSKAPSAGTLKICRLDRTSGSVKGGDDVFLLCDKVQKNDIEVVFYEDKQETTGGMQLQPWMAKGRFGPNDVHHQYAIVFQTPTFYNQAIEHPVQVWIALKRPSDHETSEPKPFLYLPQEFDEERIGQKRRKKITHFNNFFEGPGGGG

GST-Hu-p50 = GST-Hu-p50 (Homo sapiens, UniProt P19838 7-356)
GST-Hu-p50, sequence (P19838 7-356): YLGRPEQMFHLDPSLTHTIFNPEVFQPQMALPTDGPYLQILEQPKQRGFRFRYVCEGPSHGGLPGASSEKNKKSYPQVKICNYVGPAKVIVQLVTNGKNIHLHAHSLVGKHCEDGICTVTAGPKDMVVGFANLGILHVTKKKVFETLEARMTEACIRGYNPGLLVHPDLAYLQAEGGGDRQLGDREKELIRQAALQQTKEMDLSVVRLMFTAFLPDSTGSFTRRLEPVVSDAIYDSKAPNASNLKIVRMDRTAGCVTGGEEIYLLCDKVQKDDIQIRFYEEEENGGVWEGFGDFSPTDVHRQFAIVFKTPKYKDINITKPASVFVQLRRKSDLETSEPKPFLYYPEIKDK

| Sequence | binding signal (GST-Ap-NF-kB RHD) [z-score] | binding signal [1] [z-score] | binding signal [2] [z-score] | binding signal (GST-Co-NF-kB) [z-score] | binding signal (GST-Dm-Relish) [z-score] | binding signal (GST-Aq-NF-kB) [z-score] | binding signal (GST-Hu-p50) [z-score] |
| --- | --- | --- | --- | --- | --- | --- | --- |
| CCGATTAACATCACCCTCCCCCCTGATGTTAATCGGGTCTTGATTCGCTTGACGCTGCTG | 4.55 | 4.25 | 4.55 | 6.06 | 3.66 | 3.9 | 4.13 |
| CCGATTAACATCAGGGGGATATATGATGTTAATCGGGTCTTGATTCGCTTGACGCTGCTG | 6.45 | 5.67 | 6.14 | 6.72 | 4.91 | 5.58 | 5.49 |
| CCGATTAACATCAAGGGGGATCCTGATGTTAATCGGGTCTTGATTCGCTTGACGCTGCTG | 8.33 | 6.38 | 7.04 | 3.07 | 8.84 | 6.34 | 6.91 |
| CCGATTAACATCAGGGGGATAACTGATGTTAATCGGGTCTTGATTCGCTTGACGCTGCTG | 6.6 | 4.96 | 5.96 | 6.99 | 7.19 | 5.34 | 5.17 |
| CCGATTAACATCAGGGGAAGTAATGATGTTAATCGGGTCTTGATTCGCTTGACGCTGCTG | 4.58 | 6.3 | 7.78 | 5.87 | 6.8 | 4.63 | 5.36 |
| CCGATTAACATCAGGGGTAAATATGATGTTAATCGGGTCTTGATTCGCTTGACGCTGCTG | 2.7 | 3.39 | 3.87 | 7.48 | 1.66 | 3.06 | 3.84 |
| CCGATTAACATCAAAAGTCCCCTTGATGTTAATCGGGTCTTGATTCGCTTGACGCTGCTG | 8.69 | 9.23 | 8.99 | 3.35 | 9.45 | 7.89 | 7.27 |
| CCGATTAACATCAGGCCTTTCCCTGATGTTAATCGGGTCTTGATTCGCTTGACGCTGCTG | 2.77 | 4.72 | 2.62 | 1.36 | 5.87 | 6.74 | 3.53 |
| CCGATTAACATCAAAACTTCCCCTGATGTTAATCGGGTCTTGATTCGCTTGACGCTGCTG | 8.71 | 10.4 | 12.1 | 9.44 | 8.98 | 8.18 | 7.33 |
| CCGATTAACATCAGATATTCCCCTGATGTTAATCGGGTCTTGATTCGCTTGACGCTGCTG | 7.71 | 9.63 | 8.71 | 8.17 | 5.36 | 7.31 | 5.94 |
| CCGATTAACATCAGGGGAGTACCTGATGTTAATCGGGTCTTGATTCGCTTGACGCTGCTG | 7.52 | 5.33 | 6.46 | 3.7 | 7.86 | 7.18 | 4.93 |
| CCGATTAACATCAGAAAATTCCCTGATGTTAATCGGGTCTTGATTCGCTTGACGCTGCTG | 6.03 | 9.51 | 8 | 4.76 | 7.55 | 7.67 | 6.47 |
| CCGATTAACATCACGGGGAAAACTGATGTTAATCGGGTCTTGATTCGCTTGACGCTGCTG | 7.27 | 7.6 | 9.43 | 10.2 | 5.68 | 5.55 | 5.8 |
| CCGATTAACATCAGGGGGATACCTGATGTTAATCGGGTCTTGATTCGCTTGACGCTGCTG | 7.92 | 7.48 | 6.28 | 6.16 | 8.18 | 8.7 | 5.56 |
| CCGATTAACATCAGGGGAAGAACTGATGTTAATCGGGTCTTGATTCGCTTGACGCTGCTG | 4.9 | 5.96 | 6.48 | 6.9 | 9.56 | 5.61 | 4.93 |
| CCGATTAACATCAGGGGGTGGGATGATGTTAATCGGGTCTTGATTCGCTTGACGCTGCTG | 2.8 | 2.48 | 3.52 | 3.22 | 3.58 | 3.34 | 3.07 |
| CCGATTAACATCACGGAACCCCCTGATGTTAATCGGGTCTTGATTCGCTTGACGCTGCTG | 7.51 | 4.89 | 6.13 | 2.13 | 9.21 | 5.54 | 5.79 |
| CCGATTAACATCAGGGGGAGGTATGATGTTAATCGGGTCTTGATTCGCTTGACGCTGCTG | 4.66 | 4.16 | 5.35 | 6.26 | 2.41 | 3.87 | 4.35 |
| CCGATTAACATCAAATTCCCCCGTGATGTTAATCGGGTCTTGATTCGCTTGACGCTGCTG | 9.52 | 8.91 | 9.58 | 11 | 8.23 | 7.32 | 7.06 |
